# Assays:
# Assay in all cases: DAPPL (digital affinity profiling via proximity ligation, sequencing); 10 mM Tris-HCl pH 7.5, 50 mM NaCl, 1 mM DTT, 4% glycerol, room temperature, 30 min; GST-TFs on glutathione beads, 16-mer random dsDNA library, 0.1% formaldehyde crosslink after washing; high values mean tight binding
# Conditions in all cases: protein: recombinant; tags: N-terminal GST; dsDNA, one strand shown
# [1] = molecular target: T1, FLI1 (Homo sapiens, UniProt Q01543 1-452)
# T1 sequence: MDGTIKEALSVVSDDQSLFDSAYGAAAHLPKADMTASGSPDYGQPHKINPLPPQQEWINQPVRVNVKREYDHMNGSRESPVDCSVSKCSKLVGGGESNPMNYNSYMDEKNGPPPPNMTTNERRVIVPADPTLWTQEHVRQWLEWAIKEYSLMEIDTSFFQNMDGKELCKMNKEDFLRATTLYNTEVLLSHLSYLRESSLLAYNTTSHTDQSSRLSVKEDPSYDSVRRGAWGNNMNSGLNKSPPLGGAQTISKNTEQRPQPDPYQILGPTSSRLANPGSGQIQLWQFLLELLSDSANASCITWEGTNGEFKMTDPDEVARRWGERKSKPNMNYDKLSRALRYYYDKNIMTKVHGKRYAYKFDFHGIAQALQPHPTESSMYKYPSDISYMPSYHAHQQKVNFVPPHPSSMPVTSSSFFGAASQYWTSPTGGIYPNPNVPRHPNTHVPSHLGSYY
# Outline: (§1)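 Human transcription factors were made in yeast as GST fusions, captured on glutathione beads and barcoded with DNA. With a tag-only sample included, the pool was incubated with 200 nmole of a random double-stranded 16-mer DNA library in Tris/NaCl/DTT/glycerol buffer at room temperature for 30 min, then crosslinked with 0.1% formaldehyde after washing, ligated by proximity, amplified and sequenced. For binding signal, each hexamer's read frequency for a factor is divided by its frequency for the tag-only sample.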
# [2] = molecular target: T2, GABPA (Homo sapiens, UniProt Q06546 1-454)
# T2 sequence: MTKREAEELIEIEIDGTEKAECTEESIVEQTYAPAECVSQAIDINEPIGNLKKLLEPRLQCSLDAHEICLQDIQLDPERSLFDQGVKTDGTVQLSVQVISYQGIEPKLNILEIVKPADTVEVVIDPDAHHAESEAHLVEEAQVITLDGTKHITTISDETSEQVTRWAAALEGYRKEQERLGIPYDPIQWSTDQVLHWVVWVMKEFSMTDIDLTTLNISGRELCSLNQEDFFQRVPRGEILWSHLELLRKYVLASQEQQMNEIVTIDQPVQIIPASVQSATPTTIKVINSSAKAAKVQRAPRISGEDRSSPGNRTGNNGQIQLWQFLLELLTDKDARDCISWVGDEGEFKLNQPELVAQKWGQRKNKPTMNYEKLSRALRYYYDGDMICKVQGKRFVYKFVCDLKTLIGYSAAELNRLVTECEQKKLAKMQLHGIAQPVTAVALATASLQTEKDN
# Outline: as §1
# [3] = molecular target: T3, EHF (Homo sapiens, UniProt Q9NZC4 1-300)
# T3 sequence: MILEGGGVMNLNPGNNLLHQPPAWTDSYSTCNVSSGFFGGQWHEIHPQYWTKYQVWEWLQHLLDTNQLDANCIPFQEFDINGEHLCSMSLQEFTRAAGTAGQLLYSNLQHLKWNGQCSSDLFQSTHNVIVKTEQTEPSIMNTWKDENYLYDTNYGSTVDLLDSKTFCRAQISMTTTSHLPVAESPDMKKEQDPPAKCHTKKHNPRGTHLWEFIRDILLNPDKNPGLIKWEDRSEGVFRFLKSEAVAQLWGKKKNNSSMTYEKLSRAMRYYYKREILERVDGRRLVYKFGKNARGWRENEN
# Outline: as §1
# [4] = molecular target: T4, ELK3 (Homo sapiens, UniProt P41970 1-407)
# T4 sequence: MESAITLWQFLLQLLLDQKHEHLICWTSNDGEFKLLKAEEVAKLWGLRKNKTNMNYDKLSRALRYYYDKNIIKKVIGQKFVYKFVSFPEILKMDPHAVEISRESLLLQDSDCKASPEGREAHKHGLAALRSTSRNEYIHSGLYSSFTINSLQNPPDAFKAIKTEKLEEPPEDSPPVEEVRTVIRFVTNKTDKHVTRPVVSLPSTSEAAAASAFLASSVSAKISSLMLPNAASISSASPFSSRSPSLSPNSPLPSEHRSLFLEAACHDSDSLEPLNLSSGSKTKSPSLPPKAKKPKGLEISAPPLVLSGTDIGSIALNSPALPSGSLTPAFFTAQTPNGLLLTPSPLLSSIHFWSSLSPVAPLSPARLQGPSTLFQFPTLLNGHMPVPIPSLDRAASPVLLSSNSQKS
# Outline: as §1
# [5] = molecular target: T5, SPIC (Homo sapiens, UniProt Q8N5J4 1-248)
# T5 sequence: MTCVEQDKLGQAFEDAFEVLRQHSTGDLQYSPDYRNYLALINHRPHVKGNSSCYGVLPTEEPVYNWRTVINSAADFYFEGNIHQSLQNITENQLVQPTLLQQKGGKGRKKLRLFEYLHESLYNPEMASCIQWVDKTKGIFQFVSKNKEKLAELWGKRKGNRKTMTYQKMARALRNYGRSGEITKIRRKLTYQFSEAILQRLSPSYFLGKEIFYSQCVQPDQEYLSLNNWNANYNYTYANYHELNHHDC
# Outline: as §1
# [6] = molecular target: T6, ELK4 (Homo sapiens, UniProt P28324-2 1-405)
# T6 sequence: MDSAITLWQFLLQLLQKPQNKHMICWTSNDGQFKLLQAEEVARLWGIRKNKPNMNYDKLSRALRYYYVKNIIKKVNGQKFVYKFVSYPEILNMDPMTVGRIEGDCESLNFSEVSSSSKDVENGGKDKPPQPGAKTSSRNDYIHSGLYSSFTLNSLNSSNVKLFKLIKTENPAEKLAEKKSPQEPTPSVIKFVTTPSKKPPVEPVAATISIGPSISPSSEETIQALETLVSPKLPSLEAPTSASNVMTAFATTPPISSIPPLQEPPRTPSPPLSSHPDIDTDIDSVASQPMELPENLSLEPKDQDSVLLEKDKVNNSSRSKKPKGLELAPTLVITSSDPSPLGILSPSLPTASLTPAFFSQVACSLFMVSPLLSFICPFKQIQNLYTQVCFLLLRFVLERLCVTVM
# Outline: as §1
# [7] = molecular target: T7, ELF3 (Homo sapiens, UniProt P78545 1-371)
# T7 sequence: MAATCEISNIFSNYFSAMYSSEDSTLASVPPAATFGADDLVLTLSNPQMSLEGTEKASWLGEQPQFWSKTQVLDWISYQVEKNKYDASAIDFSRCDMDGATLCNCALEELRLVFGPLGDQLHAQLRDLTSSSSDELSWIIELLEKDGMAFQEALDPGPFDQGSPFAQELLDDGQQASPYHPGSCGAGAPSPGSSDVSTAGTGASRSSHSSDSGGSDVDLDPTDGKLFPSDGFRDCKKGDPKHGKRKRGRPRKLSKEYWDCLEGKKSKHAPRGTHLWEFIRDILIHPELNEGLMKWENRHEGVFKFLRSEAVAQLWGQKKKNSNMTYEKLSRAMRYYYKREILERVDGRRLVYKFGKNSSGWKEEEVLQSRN
# Outline: as §1
# [8] = molecular target: ETV1 (Homo sapiens, UniProt P50549 1-477)
# Outline: as §1
# [9] = molecular target: T8, ERF (Homo sapiens, UniProt P50548 1-548)
# T8 sequence: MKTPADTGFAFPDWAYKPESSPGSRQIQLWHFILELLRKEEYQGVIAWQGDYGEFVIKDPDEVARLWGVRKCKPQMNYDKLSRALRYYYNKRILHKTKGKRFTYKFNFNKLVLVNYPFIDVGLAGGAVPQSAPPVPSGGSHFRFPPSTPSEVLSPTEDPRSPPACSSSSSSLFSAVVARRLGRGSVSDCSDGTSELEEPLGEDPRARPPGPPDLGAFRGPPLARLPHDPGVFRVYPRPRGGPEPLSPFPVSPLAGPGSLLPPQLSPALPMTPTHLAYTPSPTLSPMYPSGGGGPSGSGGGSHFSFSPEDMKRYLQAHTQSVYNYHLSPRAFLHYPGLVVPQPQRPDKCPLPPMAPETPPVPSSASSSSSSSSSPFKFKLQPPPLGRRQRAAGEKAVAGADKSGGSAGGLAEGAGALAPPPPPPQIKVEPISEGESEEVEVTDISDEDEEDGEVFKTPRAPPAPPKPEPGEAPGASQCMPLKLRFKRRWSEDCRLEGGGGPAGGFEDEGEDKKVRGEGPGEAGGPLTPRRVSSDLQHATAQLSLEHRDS
# Outline: as §1
# [10] = molecular target: T9, ETV3L (Homo sapiens, UniProt Q6ZN32 1-361)
# T9 sequence: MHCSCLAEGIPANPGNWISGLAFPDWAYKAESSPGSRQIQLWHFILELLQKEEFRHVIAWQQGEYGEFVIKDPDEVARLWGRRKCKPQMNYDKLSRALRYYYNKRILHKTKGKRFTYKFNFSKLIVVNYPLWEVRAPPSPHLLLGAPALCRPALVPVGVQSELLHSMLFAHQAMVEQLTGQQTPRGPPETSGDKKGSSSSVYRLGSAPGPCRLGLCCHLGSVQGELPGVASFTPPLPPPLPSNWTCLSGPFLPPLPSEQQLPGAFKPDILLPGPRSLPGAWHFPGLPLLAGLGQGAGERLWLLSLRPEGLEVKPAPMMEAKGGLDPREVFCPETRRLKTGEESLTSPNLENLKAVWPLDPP
# Outline: as §1
# [11] = molecular target: T10, ETV7 (Homo sapiens, UniProt Q9Y603 1-341)
# T10 sequence: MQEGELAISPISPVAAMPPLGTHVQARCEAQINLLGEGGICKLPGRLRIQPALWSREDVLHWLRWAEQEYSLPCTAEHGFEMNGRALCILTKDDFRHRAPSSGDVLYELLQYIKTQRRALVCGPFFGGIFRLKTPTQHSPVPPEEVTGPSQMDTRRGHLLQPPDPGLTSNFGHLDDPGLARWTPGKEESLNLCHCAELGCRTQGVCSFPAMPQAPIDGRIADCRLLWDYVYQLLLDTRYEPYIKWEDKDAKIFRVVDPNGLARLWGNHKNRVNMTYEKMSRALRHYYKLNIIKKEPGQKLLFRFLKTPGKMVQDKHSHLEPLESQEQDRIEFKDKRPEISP
# Outline: as §1
# [12] = molecular target: T11, ETV3 (Homo sapiens, UniProt P41162-2 1-143)
# T11 sequence: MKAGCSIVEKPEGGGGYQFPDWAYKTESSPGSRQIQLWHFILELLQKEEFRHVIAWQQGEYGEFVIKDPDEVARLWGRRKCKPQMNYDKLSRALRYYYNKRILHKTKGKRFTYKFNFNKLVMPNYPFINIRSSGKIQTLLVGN
# Outline: as §1
# [13] = molecular target: ETV6 (Homo sapiens, UniProt P41212 1-452)
# Outline: as §1
# [14] = molecular target: T12, ETV2 (Homo sapiens, UniProt O00321 1-342)
# T12 sequence: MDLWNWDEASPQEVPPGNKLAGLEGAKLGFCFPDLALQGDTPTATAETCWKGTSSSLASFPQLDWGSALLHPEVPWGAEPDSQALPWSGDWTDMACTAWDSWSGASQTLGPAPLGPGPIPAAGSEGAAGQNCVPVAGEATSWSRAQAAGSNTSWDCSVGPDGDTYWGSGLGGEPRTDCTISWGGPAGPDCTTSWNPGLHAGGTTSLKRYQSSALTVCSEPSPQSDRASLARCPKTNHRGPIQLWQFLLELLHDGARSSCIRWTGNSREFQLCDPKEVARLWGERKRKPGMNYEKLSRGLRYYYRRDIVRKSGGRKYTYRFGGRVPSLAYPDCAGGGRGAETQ
# Outline: as §1
# [15] = molecular target: ELF1 (Homo sapiens, UniProt P32519 1-619)
# Outline: as §1
# [16] = molecular target: SPIB (Homo sapiens, UniProt Q01892 1-262)
# Outline: as §1
# [17] = molecular target: ELF4 (Homo sapiens, UniProt Q99607 1-663)
# Outline: as §1
# Chain of ETV6 (P41212 whole entry): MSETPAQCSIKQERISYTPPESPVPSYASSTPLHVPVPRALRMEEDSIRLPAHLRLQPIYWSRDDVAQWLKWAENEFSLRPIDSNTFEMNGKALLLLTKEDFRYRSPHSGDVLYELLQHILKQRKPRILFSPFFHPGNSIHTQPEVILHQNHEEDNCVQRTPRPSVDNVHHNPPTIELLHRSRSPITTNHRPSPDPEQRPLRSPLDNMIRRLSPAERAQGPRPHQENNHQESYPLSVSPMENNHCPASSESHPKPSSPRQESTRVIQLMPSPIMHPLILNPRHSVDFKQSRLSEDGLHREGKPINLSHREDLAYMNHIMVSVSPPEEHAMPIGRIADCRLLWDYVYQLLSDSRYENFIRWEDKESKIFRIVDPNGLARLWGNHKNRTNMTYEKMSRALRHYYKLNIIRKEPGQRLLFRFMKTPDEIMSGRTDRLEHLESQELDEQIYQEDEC
# Chain of ETV1 (P50549 whole entry): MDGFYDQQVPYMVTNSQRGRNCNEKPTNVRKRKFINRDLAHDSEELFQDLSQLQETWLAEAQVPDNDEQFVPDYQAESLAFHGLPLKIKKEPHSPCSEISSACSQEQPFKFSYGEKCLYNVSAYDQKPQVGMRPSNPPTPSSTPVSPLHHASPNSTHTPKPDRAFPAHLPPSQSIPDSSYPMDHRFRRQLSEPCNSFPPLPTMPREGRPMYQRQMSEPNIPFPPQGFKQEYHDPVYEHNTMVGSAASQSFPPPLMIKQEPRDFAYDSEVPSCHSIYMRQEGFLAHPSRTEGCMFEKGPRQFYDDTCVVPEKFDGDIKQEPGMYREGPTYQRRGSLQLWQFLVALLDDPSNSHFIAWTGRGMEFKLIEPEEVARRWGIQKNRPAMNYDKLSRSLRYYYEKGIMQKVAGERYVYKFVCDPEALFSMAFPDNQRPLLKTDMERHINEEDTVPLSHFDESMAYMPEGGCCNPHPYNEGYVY
# Chain of ELF4 (Q99607 whole entry): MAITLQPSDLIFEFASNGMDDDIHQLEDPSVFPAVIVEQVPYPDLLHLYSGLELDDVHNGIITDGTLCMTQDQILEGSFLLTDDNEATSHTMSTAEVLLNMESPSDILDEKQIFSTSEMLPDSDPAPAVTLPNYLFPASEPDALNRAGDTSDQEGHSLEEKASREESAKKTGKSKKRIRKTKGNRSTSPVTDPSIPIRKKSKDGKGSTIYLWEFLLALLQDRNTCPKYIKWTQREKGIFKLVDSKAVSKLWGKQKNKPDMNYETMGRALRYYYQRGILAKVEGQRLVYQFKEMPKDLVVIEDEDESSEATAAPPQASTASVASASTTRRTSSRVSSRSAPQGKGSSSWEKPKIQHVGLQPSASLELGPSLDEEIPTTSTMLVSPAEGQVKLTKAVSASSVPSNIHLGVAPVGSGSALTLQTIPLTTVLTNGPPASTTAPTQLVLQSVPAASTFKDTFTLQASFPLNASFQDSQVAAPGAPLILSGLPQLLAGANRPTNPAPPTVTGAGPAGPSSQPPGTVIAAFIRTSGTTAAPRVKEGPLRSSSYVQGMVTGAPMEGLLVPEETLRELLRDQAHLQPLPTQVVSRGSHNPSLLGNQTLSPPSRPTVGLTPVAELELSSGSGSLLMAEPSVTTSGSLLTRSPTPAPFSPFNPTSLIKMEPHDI
# Chain of ELF1 (P32519 whole entry): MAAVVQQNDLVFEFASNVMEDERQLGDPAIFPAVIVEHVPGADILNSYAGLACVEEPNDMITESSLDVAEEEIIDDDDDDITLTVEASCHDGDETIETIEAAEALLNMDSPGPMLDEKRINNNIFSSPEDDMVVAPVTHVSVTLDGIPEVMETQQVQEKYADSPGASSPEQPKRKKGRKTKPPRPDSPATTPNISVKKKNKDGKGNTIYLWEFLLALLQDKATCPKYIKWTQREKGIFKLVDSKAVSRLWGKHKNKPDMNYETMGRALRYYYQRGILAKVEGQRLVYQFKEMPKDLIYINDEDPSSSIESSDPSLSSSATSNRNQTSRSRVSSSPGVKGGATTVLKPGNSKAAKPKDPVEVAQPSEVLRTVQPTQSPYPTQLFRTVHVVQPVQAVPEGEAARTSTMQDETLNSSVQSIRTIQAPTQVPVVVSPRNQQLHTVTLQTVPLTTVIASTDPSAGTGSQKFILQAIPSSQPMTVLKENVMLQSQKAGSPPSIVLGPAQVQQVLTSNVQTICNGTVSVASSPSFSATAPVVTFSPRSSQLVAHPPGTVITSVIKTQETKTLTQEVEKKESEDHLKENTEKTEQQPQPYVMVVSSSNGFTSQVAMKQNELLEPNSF
# Chain of SPIB (Q01892 whole entry): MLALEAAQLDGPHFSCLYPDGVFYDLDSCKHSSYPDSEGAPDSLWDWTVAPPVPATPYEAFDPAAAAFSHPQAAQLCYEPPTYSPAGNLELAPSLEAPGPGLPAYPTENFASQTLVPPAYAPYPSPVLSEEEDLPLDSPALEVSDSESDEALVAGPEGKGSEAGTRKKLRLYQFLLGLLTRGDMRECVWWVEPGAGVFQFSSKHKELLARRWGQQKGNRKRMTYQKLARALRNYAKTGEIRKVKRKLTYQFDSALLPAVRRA
sequence,measurement,setting,value
GTTTGT,binding signal,[1],"1.15 fold enrichment (6-mer frequency, TF over GST control)"
same,binding signal,[2],"1.03 fold enrichment (6-mer frequency, TF over GST control)"
same,binding signal,[3],"1.03 fold enrichment (6-mer frequency, TF over GST control)"
same,binding signal,[4],"1.06 fold enrichment (6-mer frequency, TF over GST control)"
same,binding signal,[5],"1.01 fold enrichment (6-mer frequency, TF over GST control)"
same,binding signal,[6],"1.19 fold enrichment (6-mer frequency, TF over GST control)"
same,binding signal,[7],"1.07 fold enrichment (6-mer frequency, TF over GST control)"
same,binding signal,[8],"1.04 fold enrichment (6-mer frequency, TF over GST control)"
same,binding signal,[9],"1.06 fold enrichment (6-mer frequency, TF over GST control)"
same,binding signal,[10],"1.06 fold enrichment (6-mer frequency, TF over GST control)"
same,binding signal,[11],"1.11 fold enrichment (6-mer frequency, TF over GST control)"
same,binding signal,[12],"1.06 fold enrichment (6-mer frequency, TF over GST control)"
same,binding signal,[13],"1.11 fold enrichment (6-mer frequency, TF over GST control)"
GTGGCA,binding signal,[1],"1.05 fold enrichment (6-mer frequency, TF over GST control)"
same,binding signal,[3],"1.03 fold enrichment (6-mer frequency, TF over GST control)"
same,binding signal,[4],"1.04 fold enrichment (6-mer frequency, TF over GST control)"
same,binding signal,[5],"1.04 fold enrichment (6-mer frequency, TF over GST control)"
same,binding signal,[6],"1.04 fold enrichment (6-mer frequency, TF over GST control)"
same,binding signal,[14],"1.07 fold enrichment (6-mer frequency, TF over GST control)"
same,binding signal,[12],"1 fold enrichment (6-mer frequency, TF over GST control)"
same,binding signal,[13],"1.05 fold enrichment (6-mer frequency, TF over GST control)"
AGGCCC,binding signal,[1],"1.01 fold enrichment (6-mer frequency, TF over GST control)"
same,binding signal,[5],"1.08 fold enrichment (6-mer frequency, TF over GST control)"
same,binding signal,[11],"1.03 fold enrichment (6-mer frequency, TF over GST control)"
same,binding signal,[12],"1.01 fold enrichment (6-mer frequency, TF over GST control)"
CAAAGT,binding signal,[1],"1.01 fold enrichment (6-mer frequency, TF over GST control)"
same,binding signal,[15],"1.03 fold enrichment (6-mer frequency, TF over GST control)"
same,binding signal,[16],"1.04 fold enrichment (6-mer frequency, TF over GST control)"
same,binding signal,[4],"1.06 fold enrichment (6-mer frequency, TF over GST control)"
same,binding signal,[17],"1.03 fold enrichment (6-mer frequency, TF over GST control)"
same,binding signal,[11],"1 fold enrichment (6-mer frequency, TF over GST control)"
